Data published in PubChem BioAssay AID2534 (National Center for Advancing Translational Sciences (NCATS), 2010).
Inconclusive results are not listed. Activity calls are given as the source filed them. Calls follow the shape of the dose curve; as a rule, active = well fitted curve in the direction sought with a large enough effect; inconclusive = small, poorly fitted or top-dose-only effect, or effect the other way, or another doubt; inactive = no such curve, though single readings can be large or run the other way.

biological target: Pyruvate kinase PKLR (Homo sapiens) (UniProt P30613); assay: Secondary Concentration-Response Assay for Activators of Human Reticulocyte Pyruvate Kinase: for Probe SAR; settings: purified hPK-R, ATP production, Kinase-Glo luminescence; series mostly up to 57.5 µM; activity change, negative = inhibition: at the top concentration
From the text: NIH Chemical Genomics Center [NCGC]
Wael M. Rabeh, Lyudmila Nedyalkova and Hee-Wan Park [Structural Genomics Consortium, 100 College St. Toronto, Ontario, Canada]
Human pyruvate kinase reticulocyte (hPK-R) enzyme was supplied as a highly purified (>95% pure) preparation from Structural Genomics Consortium in Toronto (Ontario, Canada) and assayed for its ability to generate ATP from ADP using phosphoenolpyruvate (PEP) as a substrate. ATP generation was detected in a coupled reaction by luciferase-mediated luminescence, an ATP-dependent process. Pyruvate kinase substrates, PEP and ADP, were present in the assay at Km and approximately 10-fold below Km respectively. The enzyme was assayed at an intermediate level of activity to screen for both inhibitors and activators.
NCGC Assay Protocol Summary for R-isoform
Three uL of substrate mix (at r.t.) in assay buffer (50 mM Imidazole pH7.2, 50 mM KCl, 7 mM MgCl2, 0.01% Tween 20, 0.05% BSA) was dispensed into white solid bottom 1,536 well microtiter plates so that the final concentrations of substrates in the assay were 0.1 mM ADP and 0.5 mM PEP. 23 nL of compound were delivered by a pin tool and 1 uL of enzyme mix (final concentration of 0.1 nM) in assay buffer (4 degree Celsius) was added. Plates were incubated at room temperature for 1 hour. Two uL of detection mix (Kinase-Glo, Promega; at 4 degree Celsius protected from light) was added and luminescence read by a ViewLux (Perkin Elmer) at 1 second exposure/plate. Data were normalized to the uninhibited (row 31). Additionally, a no enzyme and 5-fold enzyme control was dispensed in row 32, split equally between the two conditions.

Pyruvate kinase PKLR (Homo sapiens), sequence (P30613 whole entry, looked up): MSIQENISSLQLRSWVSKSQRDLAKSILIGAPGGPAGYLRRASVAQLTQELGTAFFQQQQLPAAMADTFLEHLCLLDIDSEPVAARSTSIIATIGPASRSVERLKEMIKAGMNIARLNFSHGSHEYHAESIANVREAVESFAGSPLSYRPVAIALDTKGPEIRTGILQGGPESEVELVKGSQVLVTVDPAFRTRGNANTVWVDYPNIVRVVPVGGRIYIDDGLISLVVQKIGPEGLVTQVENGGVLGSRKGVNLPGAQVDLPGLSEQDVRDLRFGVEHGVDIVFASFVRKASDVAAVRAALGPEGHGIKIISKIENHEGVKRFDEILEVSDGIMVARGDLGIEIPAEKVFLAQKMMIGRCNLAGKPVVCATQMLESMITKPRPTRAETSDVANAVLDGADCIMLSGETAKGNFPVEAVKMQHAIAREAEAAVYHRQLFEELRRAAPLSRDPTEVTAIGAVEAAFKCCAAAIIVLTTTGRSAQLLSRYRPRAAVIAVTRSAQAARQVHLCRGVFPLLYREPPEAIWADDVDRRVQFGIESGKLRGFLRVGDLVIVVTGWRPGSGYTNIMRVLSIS

Activity change, negative = inhibition, inactive:
Cc1ccc(NS(=O)(=O)c2cc3c(cc2F)NC(=O)CC3)cc1Cl 0.0219%
COc1cccc(NS(=O)(=O)c2ccc3c(c2)CCC(=O)N3)c1 11%
O=C1c2ccccc2C(=O)N1Cc1ccccc1 8.92%
O=C1CCc2cc(S(=O)(=O)Nc3ccccn3)ccc2N1 7.53%
Cc1ccc(NS(=O)(=O)c2cc3c(cc2Cl)CCC(=O)N3)cc1Cl -0.101%
O=C1c2ccccc2C(=O)N1Cc1ccncc1 9.02%
Cc1ccc(NS(=O)(=O)c2ccc3c(c2)CCC(=O)N3)cc1C 0.345%
O=C1c2ccccc2C(=O)N1c1ccc(Cl)cc1 3.5%
O=C1CCc2cc(S(=O)(=O)Nc3ccc(F)cc3)ccc2N1 0.814%
Cc1ccc(NS(=O)(=O)c2ccc3c(c2)CCC(=O)N3)cc1F 1.93%
